Drawing on PubChem BioAssay (NCATS), this text covers Potency for 45 compounds.

The nature of experiment [1]: qHTS for Inhibitors of the Aldehyde Dehydrogenase Family (ALDH1A2, ALDH1A3, ALDH2, ALDH3A1) (AID 2061307). Note: test system not described further here; potency is the fitted concentration of half-maximal effect; nearly all actives have a fitted effect of over 50% in size. To be noted: ALDH inhibition qHTS; series mostly up to 50.3 µM. (In general: In qHTS, concentration-response curves come from the screen itself.)
Experiment [2] concerns the target Retinaldehyde dehydrogenase 3 (Homo sapiens) (UniProt P47895). The experiment can be described thus: qHTS for Inhibitors of the Aldehyde Dehydrogenase Family (ALDH1A3) Primary screen (AID 2061315). To be noted: ALDH inhibition qHTS; series mostly up to 56 µM.
Experiment [3] has as its target Aldehyde dehydrogenase, mitochondrial (Homo sapiens) (UniProt P05091). Kind of experiment: qHTS for Inhibitors of the Aldehyde Dehydrogenase Family (ALDH2) Primary screen (AID 2061308). Note: nearly all actives have a fitted effect of over 55% in size. Note: potency is the fitted concentration of half-maximal effect. The conditions noted are these: ALDH2 enzyme inhibition qHTS, 1536-well; series mostly up to 56 µM.
For experiment [4], the target named is Retinaldehyde dehydrogenase 3 (Homo sapiens) (UniProt P47895). The experiment can be described thus: qHTS for Inhibitors of the Aldehyde Dehydrogenase Family (ALDH1A3) Confirmatory screens (AID 2061311). Note: potency is the fitted concentration of half-maximal effect; nearly all actives have a fitted effect of over 60% in size. To be noted: ALDH inhibition qHTS; series mostly up to 46 µM.
Experiment [5] concerns the target Retinal dehydrogenase 2 (Homo sapiens) (UniProt O94788). The experiment can be described thus: qHTS for Inhibitors of the Aldehyde Dehydrogenase Family (ALDH1A2) Confirmation screens (AID 2061314). Note: potency is the fitted concentration of half-maximal effect; nearly all actives have a fitted effect of over 65% in size. To be noted: ALDH1A2 enzyme inhibition qHTS confirmation; series mostly up to 45.9 µM.

Inconclusive results are not listed. A call without a number means that no potency is given here. The source made the active and inactive calls. Calls come from the whole dose curve; as a rule, active = well fitted curve in the direction sought with a large enough effect; inconclusive = small, poorly fitted or top-dose-only effect, or another doubt; inactive = no such curve, though single readings can be large; an effect the other way counts as inactive or inconclusive.

For `Cc1ccc(C)n1-c1cccc(C(=O)O)c1`, in experiment [1], the Potency was 5.65 µM (active). In addition, in experiment [2], the Potency result is “inactive”.

Regarding `CCOc1ccc(CCNC(C)=O)cc1OCC`, the Potency entry in experiment [3] was “inactive”.

`OC/C=C/c1ccc(O[C@@H]2O[C@H](CO)[C@@H](O)[C@H](O)[C@H]2O)cc1`: the Potency entry in experiment [3] is “inactive”.

Turning to `FC(F)(F)c1ccc(N2CCN(C(=S)Nc3ccccn3)CC2)cc1`, in experiment [3], the Potency result was “inactive”.

In the case of `Cc1ccc(-c2ccc(=O)n(CC(=O)NCc3ccccc3)n2)cc1`, in experiment [3], the Potency result is “inactive”.

As to `COc1cccc(-c2nc(-c3cccc(C(=O)O)c3)no2)c1`, the Potency result in experiment [3] was “inactive”.

For `CN1CCc2ccc3c4c2[C@]1(C)Cc1cccc(c1-4)OCO3`, in experiment [3], the Potency entry was “inactive”.

As for `O=S(=O)(Nc1cccc2cccnc12)c1ccccc1O`, in experiment [3], the Potency entry is “inactive”.

In the case of `CCc1ccc(NC(=O)C(=O)NNC(=O)c2cccs2)cc1`, in experiment [3], the Potency result was “inactive”.

Take `CCOc1ccc(CCNC(=O)c2ccccn2)cc1OCC`: the Potency result in experiment [3] is “inactive”.

On to `COc1ccc(C[C@H](C)NC[C@@H](O)c2ccc(O)c(NC=O)c2)cc1`, for which the Potency entry in experiment [3] is “inactive”.

As to `COc1ccc2nc(-c3cccc(C)c3)sc2c1`, the Potency result in experiment [3] was “inactive”.

In the case of `O=C1c2ccccc2C(=O)N1c1cccc2cccnc12`, the Potency entry in experiment [3] is “inactive”.

Turning to `Fc1cc(Nc2nc(-c3ccncc3)nc3ccccc23)ccc1OC(F)(F)F`, the Potency entry in experiment [3] was “inactive”.

Consider `C=C1C(=O)OC2/C=C(\CO)CC/C=C(\C=O)C(O)C(OC(=O)C(C)CC)C12` (stereo unspecified), for which the Potency entry in experiment [3] is “inactive”.

As to `Cc1ccc(C2Nc3cccc4cccc(c34)N2)s1`, the Potency entry in experiment [3] was “inactive”.

As to `O=C(NO)c1cnc(N2CCN(S(=O)(=O)c3ccc4ccccc4c3)CC2)nc1`, the Potency result in experiment [3] was “inactive”.

In the case of `Cc1nnc(-c2cnn(C)c2N)n1CCCc1ccncc1`, in experiment [3], the Potency entry is “inactive”.

Turning to `Cc1ccc(-c2ccc(=O)n(CC(=O)NCCCc3ccco3)n2)cc1`, in experiment [3], the Potency result was “inactive”.

`Fc1ccccc1-c1nc(-c2cccc(-c3nn[nH]n3)c2)no1`: in experiment [3], the Potency entry is “inactive”.

In the case of `O=C(O)c1ccc(-c2noc(-c3ccc(F)cc3)n2)cc1`, in experiment [3], the Potency entry was “inactive”.

On to `CN(C)c1ccc(-c2nc3ccccc3s2)cc1`, for which the Potency entry in experiment [3] is “inactive”.

As to `CCC(=O)NC(c1ccco1)c1cc(Cl)c2ccccc2c1O` (stereo unspecified), the Potency result in experiment [3] was “inactive”.

In the case of `Cc1ccc(C2Nc3cccc4cccc(c34)N2)cc1`, the Potency entry in experiment [3] was “inactive”.

As to `Oc1c(CNc2ccccc2)cc(COCc2ccccc2)c2cccnc12`, the Potency entry in experiment [3] is “inactive”.

For `Cc1ccc(-c2ccc(=O)n(CC(=O)NCCc3ccccc3)c2)cc1`, the Potency entry in experiment [3] is “inactive”.

As to `COc1ccc(-c2ccc3c(N4CCOCC4)nc(N4CC(C)OC(C)C4)nc3n2)cc1CO` (stereo unspecified), the Potency entry in experiment [3] was “inactive”.

On to `CC(C)(C)OC(=O)N1CCN(c2ccc(NCc3ncc(-c4ccc(C#N)cc4)o3)cc2)CC1`, for which the Potency in experiment [3] was 1.12 µM (active).

For `Cc1ccnc(NC(=S)N2CCc3cccc(C(F)(F)F)c3C2)c1`, the Potency entry in experiment [3] is “inactive”.

Take `Cc1cc(NCc2ccc(-c3cccnc3)cc2)nc(-c2ccccc2C(C)C)n1`: the Potency result in experiment [3] was “inactive”.

As to `Cc1ccnc(NC(=S)N2CCN(c3ccc(C#N)cc3)CC2)c1`, the Potency result in experiment [3] was “inactive”.

For `C=C1/C(=C/C=C2\CCC[C@]3(C)[C@@H]([C@H](C)/C=C/C(=O)C4CC4)CC[C@@H]23)C[C@@H](O)C[C@@H]1O`, the Potency result in experiment [3] is “inactive”.

Turning to `COc1cc(N2CCOCC2)ccc1Nc1ncc(Cl)c(Nc2ccccc2NS(C)(=O)=O)n1`, the Potency entry in experiment [3] is “inactive”.

As to `CC(=O)Nc1sc2c(c1-c1ccc(N[S+](C)(=O)[O-])cc1)CCNC2`, the Potency result in experiment [3] is “inactive”.

Regarding `C=C1/C(=C/C=C2\CCC[C@]3(C)[C@@H]([C@H](C)/C=C/[C@@H](C)C(C)C)CC[C@@H]23)C[C@@H](O)C[C@@H]1O`, in experiment [3], the Potency result is “inactive”.

For `Cc1ccnc(NC(=S)N2CCC(c3cccc(C(F)(F)F)c3)CC2)c1`, in experiment [3], the Potency result was “inactive”.

As for `O=C(O)c1cccc(-c2noc(-c3ccccc3Cl)n2)c1`, the Potency result in experiment [3] was “inactive”.

Consider `FC(F)(F)c1cc(-c2ccc(CNc3nc(-c4ccccc4C(F)(F)F)nc4ccsc34)cc2)ccn1`, for which the Potency entry in experiment [3] is “inactive”.

On to `C=C1/C(=C/C=C2\CCC[C@@]3(C)C2CCC3[C@H](C)/C=C/[C@@H](O)C2CC2)C[C@@H](O)C[C@@H]1O` (stereo partly specified), for which the Potency entry in experiment [3] is “inactive”.

With `CC1(C)OB(c2ccc(O)c3ncc(N4CCNCC4)cc23)OC1(C)C`, in experiment [3], the Potency entry is “inactive”.

Take `Cc1ccc(-c2ccc(=O)n(CC(=O)NCCc3ccncc3)n2)cc1`: the Potency entry in experiment [3] was “inactive”.

Consider `C=C1CC[C@@H]2[C@](C)(CO)[C@H](O[C@@H]3O[C@H](CO)[C@@H](O)[C@H](O)[C@H]3O)CC[C@@]2(C)[C@@H]1C/C=C1/C(=O)OC[C@H]1O`, for which, in experiment [3], the Potency entry was “inactive”.

Turning to `Cc1ccc(S(=O)(=O)Nc2cnccc2C(=O)Nc2ccc(N3CCOCC3)cc2)cc1`, in experiment [3], the Potency entry is “inactive”. In addition, the figures for the Potency in experiment [4] and in experiment [5] were 4 µM (active) and 6.34 µM (active), respectively.

As for `COc1cncc(NC(=O)c2cccs2)c1`, the Potency entry in experiment [3] was “inactive”. Further, the Potency in experiment [4] was 11.3 µM (active).

Take `CC(=O)NC(c1cc(Cl)c2ccccc2c1O)C(C)C` (stereo unspecified): the Potency entry in experiment [3] is “inactive”. The Potency is 8.96 µM (active) in experiment [4] and 20.1 µM (active) in experiment [5].
